FLuc modulator: qHTS profiling assay for firefly luciferase inhibitor/activator using purifed enzyme and Km concentrations of substrates (counterscreen for miR-21 project); Luciferin 4-monooxygenase (Photinus pyralis), P08659; purified FLuc, Km substrates, luminescence inhibition; Potency, µM (series often up to 57.5 µM), inactives show top-dose activity change, negative = inhibition, usual class: inhibitors; 360,000 tested, 6.9% active; AID 588342, 2011;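 note: plate controls were vehicle for no effect and reference inhibitor for full effect; nearly all actives have a fitted effect of over 55% in size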
Target sequence (P08659 whole entry, looked up): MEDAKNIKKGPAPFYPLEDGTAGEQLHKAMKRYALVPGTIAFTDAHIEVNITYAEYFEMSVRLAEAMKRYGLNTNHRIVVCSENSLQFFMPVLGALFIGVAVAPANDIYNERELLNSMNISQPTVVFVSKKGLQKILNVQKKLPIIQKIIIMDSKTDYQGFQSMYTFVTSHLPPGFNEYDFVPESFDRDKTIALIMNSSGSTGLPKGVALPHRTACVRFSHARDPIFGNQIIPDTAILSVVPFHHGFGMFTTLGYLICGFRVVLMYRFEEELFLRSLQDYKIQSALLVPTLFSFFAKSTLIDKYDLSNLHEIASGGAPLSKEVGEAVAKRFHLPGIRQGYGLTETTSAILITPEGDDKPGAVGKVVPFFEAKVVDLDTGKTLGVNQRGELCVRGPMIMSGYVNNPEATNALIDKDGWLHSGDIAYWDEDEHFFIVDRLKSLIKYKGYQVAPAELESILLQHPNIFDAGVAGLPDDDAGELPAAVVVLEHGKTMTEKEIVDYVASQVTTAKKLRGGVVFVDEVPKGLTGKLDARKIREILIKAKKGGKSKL
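Biochemical qHTS of compounds, final roughly 60 µM downward over six points, against 10 nM purified firefly luciferase using Km concentrations of substrates (10 uM D-luciferin, 10 uM ATP) in Tris acetate pH 7.5 buffer; luminescence output.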
SMN2 splice enh: qHTS Assay for Enhancers of SMN2 Splice Variant Expression | HEK293 SMN2-luciferase splicing reporter, luminescence, 30-36 h | Potency, µM (doses to about 46.1 µM), without a hit: at the top dose activity change, positive = activation, hits mostly activators | 210,000 tested, 2.8% active; note: % of control where 0% means no effect; nearly all actives have a fitted effect of over 55% in size
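qHTS luciferase splicing reporter: luminescence rises when SMN2 exon 7 is included in transfected HEK293 cells. Compound exposure lasted 30-36 h at 37C, with 4.5 mM final sodium butyrate as control, followed by a ONE-Glo read.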
Rab9 promoter act: qHTS Assay for Rab9 Promoter Activators | Huh7 Rab9 promoter-luciferase reporter, luminescence, 24 h | Potency, µM (doses to about 9.22 µM), inactives show top-dose activation, negative = inhibition, most hits filed as activators | 320,000 tested, 2.8% active | AID 485297, 2010; note: % of control where 0% means no effect; nearly all actives have a fitted effect of over 60% in size
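Huh7 reporter line, Rab9 promoter upstream of luciferase. Compound exposure 24 h at 37 °C in reduced-serum medium with 10% FBS. Read-out: luminescence.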
ELG1 genotox: qHTS screen for small molecules that induce genotoxicity in human embryonic kidney (HEK293T) cells expressing luciferase-tagged ELG1; 330,000 tested, 1.3% active; Potency, µM (doses to about 46 µM), for inactives: top-dose activity change, positive = activation, actives largely listed as activators; AID 504466, 2011; HEK293T ELG1-luciferase reporter, luminescence, 16 h; note: % of control where 0% means no effect; nearly all actives have a fitted effect of over 60% in size
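Step 1: seed 2,000 HEK293T ELG1-luciferase cells per well. Step 2: add compound or DMSO, incubate 16 hr at 37 °C. Step 3: ONE-Glo, 30 min at room temperature, read luminescence.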
uPA generation: qHTS for Inhibitors of Cell Surface uPA Generation; AID 540303, 2011; 330,000 tested, 0.31% active; cell surface uPA generation assay, qHTS; Potency, µM (doses to about 38.3 µM), inactives show at the highest dose activity change, negative = inhibition, most hits filed as inhibitors; active = well fitted inhibition curve with a large enough effect; inconclusive = small, poorly fitted or top-dose-only effect; inactive = no such curve, though single readings can be large or run the other way; tested in mouse RAW 264.7 cells; note: % is set by controls: 0 for no effect and ±100 for the full control effect; nearly all actives have a fitted effect of over 55% in size
NPC1 prom act: qHTS Assay for NPC1 Promoter Activators; Huh7 NPC1 promoter luciferase reporter, 24 h; Potency, µM (titrated, usually from 9.22 µM), inactives show at the highest dose activation, hits mostly activators; 320,000 tested, 2.4% active; AID 485313, 2010; note: % of control where 0% means no effect; nearly all actives have a fitted effect of over 60% in size
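Stable NPC1-promoter luciferase Huh7 line; cpd (DMSO) 24 h, 37 °C, 5% CO2; Amplite luciferase reagent 10 min RT; luminescence readout. qHTS format.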
* = called active by the depositor. Compounds with a hit are over-represented: about 7.3% of the library has one in this group of screens. Unless noted, calls come from the whole dose curve; as a rule, active = well fitted curve in the direction sought with a large enough effect; inconclusive = small, poorly fitted or top-dose-only effect, or another doubt; inactive = no such curve, though single readings can be large; an effect the other way counts as inactive or inconclusive. Potency is the fitted concentration of half-maximal effect.

For COc1ccccc1OCc1csc(N)n1 the results were FLuc modulator 4%, SMN2 splice enh 14%, Rab9 promoter act 16%, ELG1 genotox -2%, uPA generation -8% and NPC1 prom act -1%.
`C=CCNC(=S)N/N=C/c1ccc(-c2cc(Cl)ccc2Cl)o1` gave FLuc modulator 2%, Rab9 promoter act -2%, ELG1 genotox 12%, uPA generation 4% and NPC1 prom act -2%.
Screening COc1cccc(C(=O)NCC(=O)OCc2ccc(F)cc2Cl)c1 returned FLuc modulator 17µM*, SMN2 splice enh -2%, Rab9 promoter act -7%, ELG1 genotox 1%, uPA generation 2% and NPC1 prom act 0%.
For COc1ccc(Cl)cc1NC(=S)NNC(=O)c1cccs1 the results were FLuc modulator 27µM*, Rab9 promoter act -10%, ELG1 genotox -4%, uPA generation -6% and NPC1 prom act -2%.
For Cc1cc(C)n2ncc(/C(N)=N/OC(=O)Nc3ccccc3)c2n1 the results were FLuc modulator 27µM*, Rab9 promoter act 0%, ELG1 genotox -8%, uPA generation inconclusive and NPC1 prom act -1%.
`O=C(O)c1cccc(-c2ccc(/C=N/Nc3ccc([N+](=O)[O-])cc3)o2)c1` gave FLuc modulator 11µM*, Rab9 promoter act -4%, ELG1 genotox 2%, uPA generation -1% and NPC1 prom act 1%.
For COc1ccc(OC)c(Nc2cc(C)c3ccccc3n2)c1 the results were FLuc modulator -28%, Rab9 promoter act -16%, ELG1 genotox -5%, uPA generation -12% and NPC1 prom act -26%.
Screening Clc1ccc(-c2csc(Nc3ccccc3)[n+]2Cc2ccco2)c(Cl)c1 returned FLuc modulator 12µM*, SMN2 splice enh -47%, Rab9 promoter act 2.8µM*, ELG1 genotox 10%, uPA generation -10% and NPC1 prom act inconclusive.
Screening COc1ccc(C(=O)Nc2cc(OCc3ccccc3)c(Cl)cc2Cl)cc1 returned FLuc modulator 1%, SMN2 splice enh -15%, Rab9 promoter act 0%, ELG1 genotox -3%, uPA generation 14% and NPC1 prom act -3%.
Screening Cc1cc(N2CC(C(=O)Nc3nccs3)CC2=O)ccc1C(C)C (centres undefined) returned FLuc modulator 11µM*, Rab9 promoter act 13%, ELG1 genotox -4%, uPA generation -7% and NPC1 prom act 1%.
`CS(=O)(=O)N1CCC(C(=O)N2CCN(c3ccc(F)cc3)CC2)CC1` gave FLuc modulator 0%, Rab9 promoter act 0%, ELG1 genotox 0%, uPA generation 3% and NPC1 prom act 0%.
Screening Cn1/c(=N/NC(=O)c2ccccc2F)sc2ccccc21 returned FLuc modulator 15µM*, SMN2 splice enh inconclusive, Rab9 promoter act 2.8µM*, ELG1 genotox inconclusive, uPA generation -4% and NPC1 prom act inconclusive.
For Cc1cc(CN(C)C(=O)c2ccc3nc(Cc4ccccc4F)oc3c2)on1 the results were FLuc modulator inconclusive, Rab9 promoter act 3.2µM*, ELG1 genotox -3%, uPA generation -6% and NPC1 prom act 2.8µM*.
For C/C=C/Cn1cccc(C(=O)Nc2ccc(OC)cc2)c1=O the results were FLuc modulator 24µM*, SMN2 splice enh -21%, Rab9 promoter act inconclusive, ELG1 genotox 8%, uPA generation 1% and NPC1 prom act inconclusive.
CCC(Sc1nc2nccnc2c(=O)n1Cc1ccccc1Cl)C(=O)NC1CCCCC1 (centres undefined) was read as FLuc modulator 1%.
For O=C(Nc1ccn(Cc2ccccc2)n1)c1ccc2c(c1)OCO2 the results were FLuc modulator 5.4µM*, SMN2 splice enh inconclusive, Rab9 promoter act 2.8µM*, ELG1 genotox 19%, uPA generation inconclusive and NPC1 prom act inconclusive.
`O=C(Nc1ccccc1C(F)(F)F)Nc1c[nH]c(=O)[nH]c1=O` gave FLuc modulator 1%.
Screening Cn1c(=O)c2c(ncn2CC(=O)Nc2cccc(Cl)c2Cl)n(C)c1=O returned FLuc modulator -3% and SMN2 splice enh -3%.
Screening O=C(CSc1nc2c([nH]c3ccccc32)c(=O)n1-c1ccc(Cl)cc1)N1CCCCCC1 returned FLuc modulator -1%.
COc1ccc2nc(N(CCN(C)C)C(=O)/C=C/c3cccs3)sc2c1 was read as FLuc modulator 1%, SMN2 splice enh -6%, Rab9 promoter act 6%, ELG1 genotox -10%, uPA generation 10µM* and NPC1 prom act -2%.
`Cc1cccc(NC(=O)c2oc3ccccc3c2NC(=O)Cc2coc3c(C)c(C)ccc23)c1` gave FLuc modulator -1% and SMN2 splice enh 22%.
`Cc1ccc(NC(=O)c2cc3ccccn3n2)cc1F` gave FLuc modulator 2.4µM*.
For CC(=O)N1CCc2nc3sc(C(=O)c4ccc(F)cc4)c(N)c3c(C(F)(F)F)c2C1 the results were FLuc modulator inconclusive and SMN2 splice enh -28%.
`COc1ccccc1NC(=O)CSc1nnc(-c2ccc(NC(C)=O)cc2)n1C` gave FLuc modulator -6%, SMN2 splice enh -5%, Rab9 promoter act 7%, ELG1 genotox -2%, uPA generation 5% and NPC1 prom act -1%.
Screening CCOc1ccc(-c2cccc(NS(=O)(=O)c3ccc(Cl)s3)c2)nn1 returned FLuc modulator 15µM*.
Screening O=C(O)C1=C[C@@H](c2ccc3c(c2)OCO3)C[C@@H](OCc2ccc(CO)cc2)O1 returned FLuc modulator -9%, Rab9 promoter act 2%, ELG1 genotox 4%, uPA generation 21% and NPC1 prom act -7%.
Screening CCCCC/C=C\C/C=C\C/C=C\CCCCC(=O)NCCCC(=O)O returned SMN2 splice enh 11%.
`Cc1ccc(S(=O)(=O)Nc2cccc(-c3cn4ccsc4n3)c2)cc1` gave FLuc modulator inconclusive, SMN2 splice enh inconclusive, Rab9 promoter act -9%, ELG1 genotox -6%, uPA generation -19% and NPC1 prom act -16%.
`COc1ccc(C(=O)NCC(=O)OCc2ccc(F)cc2Cl)cc1OC` gave FLuc modulator -14%, SMN2 splice enh 8%, Rab9 promoter act -2%, ELG1 genotox 1%, uPA generation 6% and NPC1 prom act 1%.
Oc1ccc2ccccc2c1C=Nc1ccccc1Br was read as FLuc modulator 11µM*, Rab9 promoter act 2%, ELG1 genotox 0%, uPA generation -1% and NPC1 prom act -4%.
